Assay results: PubChem BioAssay AID435000 (NMMLSC, 2010)
The list shows a part of the results.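 Rule for the calls: active = fluorescence response below 15%; inactive = the rest.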

assay: DHE quenching or ROS scavenging interference in aged yeast, artefact control for yeast caloric restriction mimetic project, S. cerevisiae BY4741, flow cytometry (AID 435000); details: at 10 µM, stronger effect = lower value;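 note: percent of the mean fluorescence averaged over all compound wells on the plate; lower means stronger quenching of DHE signal or ROS scavenging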

Fluorescence response, inactive:
O=C(Nc1cccc(Cl)c1Cl)c1ccccc1NC(=O)C1CC=CCC1C(=O)O (stereo unspecified) 89.9%, COc1cccc(NC(=O)NCCN2CCCCC2)c1 93.8%, CC(=O)c1ccc2c(c1)c1ccccc1n2CC(C)C 107%, CNC(=O)c1cccc2nc3ccccc3nc12 105%, Cn1c(Nc2ccccc2)cc(=O)n(C)c1=O 113%, CC(=O)C[C@@H](O)CC(=O)[C@H]1OC(=O)CCCCCCc2ccccc21 113%
